Measured values reported in PubChem BioAssay (Tox21).
Values joined by “and” are separate entries in the source; they are usually repeats but may differ in a detail not shown here. Equal entries are not always repeated. Records with an inconclusive call do not appear. A number with no mark means an inactive call. Active and inactive are the calls of the source. The call rests on the fitted dose curve; in most records, active means well fitted cell-killing curve with a large enough effect in the repeat runs; inconclusive means weak or mixed curves; inactive means no such curve, though single readings can be large or run the other way.

test: qHTS assay to identify small molecule agonists of the peroxisome proliferator-activated receptor delta (PPARd) signaling pathway - cell viability counter screen (AID 743211); conditions: PPARd-bla HEK293H viability, CellTiter-Glo luminescence, 17 h; series mostly up to 62.6 µM; activity change, negative = cytotoxicity: at the top concentration; further: nearly all actives have a fitted effect of over 55% in size
Description: U.S. Tox21 Program National Center for Advancing Translational Sciences [NCATS] NIH Chemical Genomics Center [NCGC] U.S. Environmental Protection Agency [EPA] National Institutes of Environmental Health Sciences [NIEHS] National Toxicology Program [NTP] U.S. Food and Drug Administration [FDA] Tox21 Assay Overview: The peroxisome proliferator-activated receptors (PPARs) are lipid-activated transcription factors of the nuclear receptor superfamily with three distinct subtypes namely PPAR alpha, PPAR delta (PPARd) and PPAR gamma. All these subtypes heterodimerizes with Retinoid X receptor (RXR) and have different physiological functions. […] To identify the compounds that activate PPAR-delta signaling, GeneBLAzer PPAR delta UAS-bla HEK293H cell line (Invitrogen, Carlsbad, CA, USA) containing a beta-lactamase reporter gene under the control of an Upstream Activator Sequence (UAS) was used to screen the Tox21 compound library. The cytotoxicity of the Tox21 compound library against the PPARd-bla cell line was tested in parallel by measuring the cell viability using CellTiter-Glo assay (Promega, Madison, WI) in the same wells.
Tox21 Assay Protocol Summary: PPARd-bla cells were dispensed at 3000 cells/6uL/well in 1536-well black wall/clear bottom plates using a Multidrop Combi (Thermo Fisher Scientific, Waltham, MA) dispenser. After the assay plates were incubated at 37 C and 5% CO2 for 5 h, 23 nL of compounds dissolved in DMSO, positive controls or DMSO only was transferred to the assay plate by a Pintool station (Kalypsys, San Diego, CA). The assay plates were incubated at 37C for 17 h. After 1 uL of LiveBLAzerTM B/G FRET substrate was added using a Bioraptr Flying Reagent Dispenser (FRD) workstation (Beckman Coulter, Indianapolis, IN, USA), the plates were incubated at room temperature for 2 h, and fluorescence intensity was measured by an Envision plate reader (PerkinElmer, Shelton, CT). For cell viability readout that measures cytotoxicity, 3 ul/well of CellTiter-Glo reagent was added into the assay plates using a Bioraptr FRD. After 30 min incubation at room temperature, the luminescence intensity in the plates was measured using a ViewLux plate reader (PerkinElmer).
On the % scale 0 is the no-effect control and ±100 the full control effect; potency means the concentration at half of the fitted maximal effect.

Structure (SMILES) | Potency | activity change, negative = cytotoxicity
Clc1ccc2c(c1)C(N1CCNCC1)=Nc1ccccc1O2 | 27.5 µM (active) and 26.6 µM (active) | 
c1ccc2c(c1)-c1cccc3c1c-2cc1ccccc13 | inactive | 
CCOc1ccc2c(c1)C(C)=CC(C)(C)N2 | inactive | 
Cc1occc(=O)c1OC(=O)C(C)C |  | -0.877%
CC[C@]1(O)C[C@@H]2CN(CCc3c([nH]c4ccccc34)[C@@](C(=O)OC)(c3cc4c(cc3OC)N(C)[C@H]3[C@@](O)(C(=O)OC)[C@H](OC(C)=O)[C@]5(CC)C=CCN6CC[C@]43[C@@H]65)C2)C1 |  | -12.8%
C[N+]1([O-])CCOCC1 |  | 0.204%
NNCCc1ccccc1 | inactive | 
CCCCCCCCCCCCc1ccccc1O | 13.6 µM (active) and 34.7 µM (active) | 
CN(C)c1ccc2nc3ccc(=[N+](C)C)cc-3sc2c1 | 9.39 µM (active) and 49 µM (active) | 
CCCCCCCCCCCCCCCCCl |  | 0.0838% [at 29.1 µM]
Nc1cc(Cl)c(-c2cc(Cl)c(N)cc2Cl)cc1Cl | 48.9 µM (active) and 43.6 µM (active) | 
CN(C)c1ccc(C(=C2C=CC(=[N+](C)C)C=C2)c2ccccc2)cc1 | 347 nM (active) and 1.33 µM (active) | 
C/C=C/c1ccc(OCC)c(O)c1 |  | 7.04%
CC(=O)OCC1=C(C(=O)O)N2C(=O)[C@@H](NC(=O)Cc3cccs3)[C@H]2SC1 |  | 3.05%
CCOc1ccccc1C(N)=O |  | -14.3%
NC(=Nc1ccccc1)Nc1ccccc1 |  | 13.2%
CC(C(O)c1ccc(O)cc1)N1CCC(Cc2ccccc2)CC1 (stereo not given) |  | 0.0301%
c1ccc2n[nH]nc2c1 |  | 0.117%
CCCCCCC(O)CCCCCCCCCCC(=O)O (stereo not given) | 19.6 µM (active) and 19.5 µM (active) | 
O | inactive | 

Structure (SMILES) | Potency | activity change, negative = cytotoxicity
CCOC(=O)C(C)C(C)=O (stereo not given) |  | 2.37% [at 81.1 µM]
O=C(O)CP(=O)(O)O |  | -1.84%
O=C1Nc2ccccc2C1(c1ccc(O)cc1)c1ccc(O)cc1 | inactive | 
C1COC(NC(C2CC2)C2CC2)=N1 |  | -7.16%
COC(c1ccccc1)(c1ccccc1)[C@H](Oc1nc(C)cc(C)n1)C(=O)O |  | 0.264%
CCC(=O)/C=C/C1C(C)=CCCC1(C)C (stereo not given) | inactive | 
CC(C)(O)CCC(C)(C)O |  | -3.09% [at 81.1 µM]
CCC(C)(Oc1ccc(C2(c3ccc(OC(C)(CC)C(=O)O)cc3)CCCCC2)cc1)C(=O)O (stereo not given) |  | -1.14%
CC1COc2c(N3CCN(C)CC3)c(F)cc3c(=O)c(C(=O)O)cn1c23 (stereo not given) |  | 44.7%
CN1C(=O)c2ccc([N+](=O)[O-])cc2C1=O |  | 6.77%
O=Nc1ccc(Nc2ccccc2)cc1 | 43.9 µM (active) and 38.9 µM (active) | 
CC(C)CCCCCCc1ccc(O)cc1 | 35.3 µM (active) | 
CC(=O)OCCOCCOCCOC(C)=O | inactive | 
Cc1c(O)cccc1C(=O)N[C@@H](CSc1ccccc1)[C@H](O)CN1C[C@H]2CCCC[C@H]2C[C@H]1C(=O)NC(C)(C)C | 7.56 µM (active) and 18.8 µM (active) | 
CC(C)C(=O)c1c(C(C)C)nn2ccccc12 |  | -0.404%
NC(Cc1ccc(Cl)cc1)C(=O)O (stereo not given) |  | 4.79% [at 0.55 µM]
CCCCCC(=O)O[C@]1(C(C)=O)CC[C@H]2[C@@H]3CCC4=CC(=O)CC[C@]4(C)[C@H]3CC[C@@]21C | 48.6 µM (active) and 29.8 µM (active) | 
NC(N)=Nc1nc(CSCC/C(N)=N/S(N)(=O)=O)cs1 | inactive | 
CCCCC/C=C/CC1CC(=O)OC1=O (stereo not given) |  | 4.16%
CC1=C(C=O)C(C)(C)CC=C1 |  | 4.88% [at 81.1 µM]
